Experimental data reported in PubChem BioAssay AID686954 (Sanford-Burnham Center for Chemical Genomics, 2013).
The whole screen tested about 30,000 compounds, of which about 240 (0.8%) were called active. The sample holds actives, similar compounds and a random draw of the others, so the mix is not that of the screen. A number with no mark means an inactive call.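 The calls were made as follows: active = at 10 µM dose, at least 30% inhibition, measured as corrected fluorescence normalized to stimulator and neutral control wells; inactive = the rest.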

molecular target: Protein artemis (Homo sapiens) (UniProt Q96SD1); assay: blockers of Artemis DNA hairpin overhang cleavage – biochemical, fluorescence intensity, FAM/BHQ-1 hairpin substrate, primary screen (AID 686954); details: recombinant Artemis, quenched FAM hairpin cleavage fluorescence; at 10 µM; stronger effect = higher value
Sequence (Q96SD1 whole entry, looked up): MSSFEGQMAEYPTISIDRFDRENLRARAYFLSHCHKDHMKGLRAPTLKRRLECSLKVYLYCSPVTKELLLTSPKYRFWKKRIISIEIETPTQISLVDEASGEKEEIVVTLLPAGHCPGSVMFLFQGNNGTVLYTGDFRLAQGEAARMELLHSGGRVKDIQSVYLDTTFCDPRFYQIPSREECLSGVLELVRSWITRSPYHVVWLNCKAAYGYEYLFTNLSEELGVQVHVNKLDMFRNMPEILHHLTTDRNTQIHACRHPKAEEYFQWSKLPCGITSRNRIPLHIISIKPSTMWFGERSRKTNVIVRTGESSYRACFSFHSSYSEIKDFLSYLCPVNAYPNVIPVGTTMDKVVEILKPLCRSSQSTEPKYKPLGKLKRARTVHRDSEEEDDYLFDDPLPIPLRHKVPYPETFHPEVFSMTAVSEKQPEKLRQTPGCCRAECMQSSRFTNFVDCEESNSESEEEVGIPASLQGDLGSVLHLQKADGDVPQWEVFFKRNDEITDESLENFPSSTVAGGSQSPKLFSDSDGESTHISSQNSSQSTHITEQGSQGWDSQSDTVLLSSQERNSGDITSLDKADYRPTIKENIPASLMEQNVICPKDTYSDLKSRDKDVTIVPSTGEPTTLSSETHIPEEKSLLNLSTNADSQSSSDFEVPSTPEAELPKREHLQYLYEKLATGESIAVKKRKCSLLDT

| SMILES | inhibition |
| --- | --- |
| CN1CCN(S(=O)(=O)c2ccc(N3CCN(S(=O)(=O)c4cccs4)CC3)nc2)CC1 | -9.36% |
| O=c1c2ccccc2c(-c2ccc(F)cc2)nn1-c1ccc(C(F)(F)F)cc1 | 5.92% |
| Cc1cccc(-n2cnc(C(=O)Nc3cccnc3)c2)n1 | 9.43% |
| COC(=O)C(C(=O)Nc1cccc(C)n1)C1CCCCCC1 (stereo unspecified) | -2.41% |
| CC1(C)CCCC2=C1CC1C(=O)N(c3ccccc3)C(=O)C1C2 (stereo unspecified) | -1.84% |
| Cc1ccc(-n2c(C)cc(/C=N/Nc3ccc([N+](=O)[O-])cn3)c2C)c(C)c1 | 14.4% |
| Cc1ccc(SCC(=O)Nc2ncc(C)s2)cc1 | 3.54% |
| CCCC1(C(=O)OCC)NC(c2ccc(N(C)C)cc2)C2C(=O)N(c3ccc4c(c3)OCCO4)C(=O)C21 (stereo unspecified) | -2.24% |
| CCN1CCN(C(=O)C2(NC(=O)Nc3cccc(F)c3)CCCCC2)CC1 | -5.76% |
| COc1ccc(CC(=O)Nc2nc3n(n2)C(c2ccccc2)CC(=O)N3)cc1OC (stereo unspecified) | -12.5% |
| Cc1ccc(Cn2c(NC(=O)c3ccco3)nc3ccccc32)cc1 | 0.73% |
| Cc1oc2nc(SCC(=O)NCc3cccnc3)nc(N)c2c1C | 2.99% |
| Cc1nnc(SCC(=O)NCCOc2ccc(Cl)cc2)n1-c1ccccc1 | -3.78% |
| COC(=O)CSC1=C(C#N)C(c2ccccc2OC)C(C(=O)OC)C(=O)N1 (stereo unspecified) | -3.1% |
| Cc1cc(=O)n2c3c(cccc13)CCC2 | -4.67% |
| COC(=O)/C=C/C(=O)NCc1ccco1 | 25.1% |
| COc1cccc(/C=N\Nc2nncc(-c3ccccc3)n2)c1 | 2.99% |
| CC(=O)Oc1ccc(C)cc1N1C(=O)c2ccc(C(=O)O)cc2C1=O | 0.06% |
| O=C(Oc1cccnc1)c1cc2ccccc2oc1=O | 4.63% |
| Cc1nnc(SCc2nc3ccccc3nc2C)s1 | -10.2% |
| Fc1ccc(Br)cc1/C=N/n1cnnc1 | -9.95% |
| CNS(=O)(=O)c1cnccc1N1CCN(c2cccc(C)c2)CC1 | 2.37% |
| Cc1ccc(/C=N/NC(=O)C(NC(=O)c2ccccc2)c2n[nH]c(=O)c3ccccc23)cc1 (stereo unspecified) | 10.5% |
| Cc1ccc(OCC(=O)N/N=C/c2ccncc2)cc1 | -5.31% |

| SMILES | inhibition |
| --- | --- |
| C[C@H](NC(=O)NCCc1ccccc1)C(=O)O | -9.76% |
| CC(C)(CSc1nncn1/N=C/c1ccco1)NS(=O)(=O)c1ccc(Cl)cc1 | -7.17% |
| COC(=O)C1=C(Nc2ccc(OC)cc2)C=C(C)C(C(=O)OC)C1c1ccc(C)cc1 (stereo unspecified) | -2.07% |
| O=C(Nc1ccc(-n2ccnc2P(=O)(O)c2ccccc2)cc1)c1ccccc1Br | 4.42% |
| O=C(Nc1nnc(SCc2ccccc2)s1)c1ccco1 | 12.4% |
| O=S(=O)(c1cccc2nonc12)N1CCN(c2cccc(Cl)c2)CC1 | -9.46% |
| O=c1c2ccccc2nc2n1C(CSCc1ccccc1)CS2 (stereo unspecified) | 2.82% |
| CC(=O)Cc1nsc(NC(=O)c2ccc(COc3ccc(C)cc3)o2)n1 | -5.26% |
| COc1ccc(-n2nnnc2SCc2nc(N)nc(N3CCOCC3)n2)cc1 | -0.42% |
| Cc1ccccc1OC(=O)Cn1c(C(F)(F)F)nc2ccccc21 | 1.38% |
| N#CCCn1cnc2ccccc21 | 0.47% |
| Cc1ccc(NC(=O)Nc2ccc3oc(C)nc3c2)cc1 | 4.51% |
| O=C(c1ccccc1Oc1ccccc1)N1CCN(c2ccc(F)cc2)CC1 | 10.1% |
| Cc1cc2c(cc1C)N(C(=O)CN1C(=O)c3ccccc3C1=O)C(C)(C)c1ssc(=S)c1-2 | 2.13% |
| CCN1CCN(C(=O)/C=C\C(=O)O)CC1 | 0.01% |
| CC1CCN(CC(=O)c2c[nH]c3ccccc23)CC1 | -3.18% |
| Cc1cccc(NC(=S)Nc2ccc(Br)cc2)c1 | -9.18% |
| CCN(Cc1ccncc1)C(=O)c1cccc(S(=O)(=O)N2CCOCC2)c1 | -1.99% |
| CCOC(=O)c1cnc(-c2ccccc2)nc1Oc1ccc(C)cc1 | 7.75% |
| Cc1ccc(/C=N/NC(=O)c2sccc2OCc2ccc(F)cc2)cc1 | 22.2% |
| COc1ccc(C(=O)N2CC3(C)CC2CC(C)(C)C3)cc1OC (stereo unspecified) | -3.98% |
| CCCCNC(=O)CSc1nc2ccc(NC(=O)CSc3nnc(COc4ccccc4C)n3C)cc2s1 | 1.88% |
| CCOCC(=O)Nc1cc(OC)c(Cl)cc1OC | -5.52% |
| Cc1nn(Cc2ccccc2Cl)c(C)c1NC(=O)Cn1nc([N+](=O)[O-])c(Cl)c1C | 1.31% |

| SMILES | inhibition |
| --- | --- |
| CCC(C)NC(=O)c1ccccc1NC(=O)c1ccccc1N(C)S(C)(=O)=O (stereo unspecified) | -0.77% |
| O=C(c1ccccc1)C(Cn1cncn1)C(Sc1ccccc1)c1ccccc1 (stereo unspecified) | 7.82% |
| CCCCOC(=O)Cn1c(=O)n(CC(=O)OCCCC)c2cc(C)ccc21 | 6.83% |
| CC1(C)Cc2ccccc2-c2nnc(-c3cccc(O)c3)n21 | -6.85% |
| O=C(COc1ccc(/C=N/NS(=O)(=O)c2ccccc2)cc1)NCCc1ccccc1 | 5.78% |
| CC(C)OC(=O)CN1C(=O)c2ccccc2C1=O | -7.81% |
| CSc1ccc(C#N)cc1NC(=O)c1ccc(Cl)cc1 | -3.87% |
| COc1ccccc1NS(=O)(=O)N(C)C | 4.92% |
| COCCNc1nc(-n2nc(C)cc2C)nc2sc3c(c12)CCCC3 | 52.7% (active) |
| COc1ccc(OC)c(Nc2nc(-c3ccc(O)c(O)c3)cs2)c1 | 42.1% (active) |
| O=C(O)C1CC=CCC1C(=O)Nc1ccccc1C(=O)N1CCN(c2ccccc2)CC1 (stereo unspecified) | 11.9% |
| CCOC(=O)C1=C(CNC2CCCCC2)NC(=O)NC1c1cc(C)ccc1C (stereo unspecified) | -5.92% |
| CCOc1cc(C(=S)N2CCOCC2)ccc1O | 44.1% (active) |
| CC(C)(C)Cc1nnc(NC(=O)c2cc(-c3ccccc3)nc3ccccc23)s1 | 13.6% |
| NC(=O)COc1ccc(/C=N/NC(=O)C2CCCN2S(=O)(=O)c2ccc(Cl)cc2)cc1 (stereo unspecified) | 0.47% |
| Cc1cccc(N2CCN(C(c3ccccc3)c3nnnn3CC3CCCO3)CC2)c1C (stereo unspecified) | 1.54% |
| Cc1nnc(NC(=O)CCCOc2ccccc2)s1 | -2.98% |
| Cc1cc(C)c2c(-n3cccc3)c(NC(=O)OCc3ccccc3)sc2n1 | 0.14% |
| O=C(Cn1cncn1)N/N=C/c1c2ccccc2cc2ccccc12 | -6.23% |
| CC(C)Oc1ccc(C(=O)NC(C)(C)CO)cc1 | 1.84% |
| CCOc1cccc(C(=O)Nc2cnn(Cc3ccccc3)c2)c1 | 0.76% |
| CCCn1c(C)cc(C(=O)COC(=O)c2c(C)nn(-c3ccccc3)c2C)c1C | 10.5% |
| COc1ccc(-c2nn(-c3ccccc3)cc2C(=O)Nc2nccs2)cc1OC | 27.5% |
| CCC1(CC)NC(=O)N(CC(=O)OCC(=O)Nc2ccc(C(F)(F)F)cc2)C1=O | 8.68% |

| SMILES | inhibition |
| --- | --- |
| COc1ccc(-c2n[nH]c(C)c2-c2ccc(OC)c(OC)c2)c(O)c1 | -3.87% |
| CCC(C)NC(=O)c1cc(Cl)ccc1OC (stereo unspecified) | 1.25% |
| Cn1c(=O)c2c(n(Cc3ccccc3)c1=O)NC(=O)C2CC(=O)N1CCc2ccccc2C1 (stereo unspecified) | 6.23% |
| CCOC(=O)C(=CNc1cccc(C)n1)C(=O)OCC | -3.58% |
| N=c1c2c3c(sc2nc2n1CCCCC2)CCCC3 | -6.19% |
| CN1/C(=c2/s/c(=C3/C(=O)N(c4ccccc4)NC3=Nc3ccccc3)n(C)c2=O)C(C)(C)c2ccccc21 | 15.8% |
| S=C(NCCC1=CCCCC1)Nc1ccccc1 | 3.85% |
| CN1CCN(Cc2c(O)ccc3c2oc(=O)c2ccccc23)CC1 | -4.24% |
| O=C(Cn1c(-c2cscn2)nc2ccccc21)Nc1ccc(Cl)cc1 | 6.18% |
| CC1CN(c2nc(-c3ccccc3)nnc2-c2ccccc2)CC(C)O1 (stereo unspecified) | 3.23% |
| O=C(Nc1ccc2c(c1)CCC2)c1cccc(S(=O)(=O)N2CCN(c3ccc(F)cc3)CC2)c1 | 2.72% |
| Cc1cccc(N2CCN(C(c3ccc(N(C)C)cc3)c3nnnn3C(C)(C)C)CC2)c1C (stereo unspecified) | 4.46% |
| CC(C)(O)C(=O)NN(C(=O)c1ccccc1)c1cccc(Br)c1 | -17.1% |
| Cn1c(CO)cnc1SCc1ccccc1 | -0.47% |
| Clc1cccc(-c2nc3nc4ccccc4nc3n2Cc2ccco2)c1 | 27% |
| CCCc1ccc(OCc2ccc(C(=O)N/N=C/c3cccc([N+](=O)[O-])c3)o2)c(OC)c1 | -9.45% |
| CCOC(=O)c1nc(N)sc1C(=O)OCC | -6.13% |
| c1ccc(Nc2nc(-c3ccncc3)cs2)nc1 | -4.36% |
| Cc1cccc(C(=O)N2CCCN(C(=O)c3cccc(C)c3)CC2)c1 | 4.29% |
| CCCc1nc2sc3c(c2c(=O)n1NC(=O)CCCl)CCCC3 | -7.23% |
| CCn1c(COc2ccccc2)nnc1SCC(=O)Nc1ccc2c(c1)OCCO2 | -7.11% |
| N#C/C(=C(/O)COc1cccc2ccccc12)c1nc2ccccc2[nH]1 | -3.72% |
| CC(C)OC(=O)c1cc(NC(=O)C2C3CCC(O3)C2C(=O)O)cc(C(=O)OC(C)C)c1 (stereo unspecified) | -5.25% |
| Cc1cc(-c2ccccc2)n2nc(C)c(-c3ccccc3)c2n1 | -3.76% |
